Assay results from PubChem BioAssay (Tox21).
Calls of active or inactive are those of the source. Calls come from the whole dose curve.

Biological target: Gonadotropin-releasing hormone receptor (Homo sapiens) (UniProt P30968)
Assay: Human gonadotropin-releasing hormone receptor (GnRHR) small molecule agonists, calcium flux assay in GnRHR-HEK293 cells (AID 1920063); note: nearly all actives have a fitted effect of over 35% in size
Conditions: calcium flux fluorescence, agonist mode; series mostly up to 57.6 µM; activity change: at the top concentration
Description: National Center for Advancing Translational Sciences [NCATS]
Division of Preclinical Innovation [DPI]
U.S. Environmental Protection Agency [EPA]
National Institutes of Environmental Health Sciences [NIEHS]
National Toxicology Program [NTP]
U.S. Food and Drug Administration [FDA]
Gonadotropin-releasing hormone receptor (GnRHR) is a G-protein-coupled receptor (GPCR) and acts (through phospholipase C) to increase intracellular inositol trisphosphate and then release intracellular calcium stores. Cell-based GnRHR-Hek293 calcium influx assay is using HEK293 cells that have been genetically engineered to express the human GnRHR, which activity can be measured by calcium signaling. A compound/drug can activate (agonist) GnRHR that can be monitored by levels of intracellular calcium.
GnRHR-HEK293 cells developed by Codex Corp contain human GnRHR reporter gene, which was stably integrated into HEK 293 cells. The compound activation can be detected by fluorescence intensity via calcium flux assay. This cell line has been used to screen the Tox21 10K compound library to identify GnRHR agonists.
GnRHR-Hek293 cells were dispensed at 1500cells/4uL/well in 1536-well black wall/clear bottom plates using a multidrop dispenser. After the assay plates were incubated at a 37 C/5% CO2 incubator for 18 hours, 4 uL of Calcium Dye Solution was added to each well. The plates were incubated at 37 C for 1 hour. For agonist mode, 23 nL of compounds dissolved in DMSO, positive controls or DMSO only was transferred to the assay plate by a pin tool station. The fluorescence intensity in the plates was measured using FDSS 7000EX kinetic plate reader with a filter set of Ex/Em=480/540 for 3 min at 1 sec intervals. Each test compound was measured at 15 concentrations and in triplicates.
% is set by controls: 0 for no effect and ±100 for the full control effect.

Gonadotropin-releasing hormone receptor (Homo sapiens), sequence (P30968 whole entry, looked up): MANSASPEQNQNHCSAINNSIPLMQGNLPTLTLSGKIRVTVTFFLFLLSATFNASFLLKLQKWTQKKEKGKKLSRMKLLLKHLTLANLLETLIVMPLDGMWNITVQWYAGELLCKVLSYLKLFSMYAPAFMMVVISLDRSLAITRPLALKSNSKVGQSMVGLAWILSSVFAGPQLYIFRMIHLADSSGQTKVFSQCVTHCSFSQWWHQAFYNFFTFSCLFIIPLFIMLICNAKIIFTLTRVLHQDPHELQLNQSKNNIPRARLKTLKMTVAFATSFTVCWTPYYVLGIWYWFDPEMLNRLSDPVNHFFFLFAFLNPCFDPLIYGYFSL

Structure (SMILES) | activity change | Potency
COCCCC/C(=N\OCCN)c1ccc(C(F)(F)F)cc1 | 9.92% [at 26.4 µM, stronger effect = higher value] (inactive) | 
CCCCOC(=O)C(=O)OCCCC | 1.49% (inactive) | 
C/C=C/c1ccc(OC)c(OC)c1 | -0.627% (inactive) | 
CC(C(=O)O)c1cccc(C(=O)c2ccccc2)c1 (stereo not given) |  | inactive
C=C(C)[C@@H]1CCC2=CC(=O)C[C@@H](C)[C@]2(C)C1 | 6.42% (inactive) | 
c1ccc(SCCSc2ccccc2)cc1 | -0.339% (inactive) | 
CC(C)C(=O)c1c(C(C)C)nn2ccccc12 | 5.01% [at 26.4 µM, stronger effect = higher value] (inactive) | 
OCCOCCN1CCN(C2=Nc3ccccc3Sc3ccccc32)CC1 |  | inactive
NC(=O)c1cccc([N+](=O)[O-])c1 | 0.386% (inactive) | 
CC(=O)/C=C/C1C(C)=CCCC1(C)C (stereo not given) | -1.16% (inactive) | 
CCCCCCCCS(=O)(=O)Cl | 0.265% (inactive) | 
CCCCOCCOCCOC(=O)CCCCC(=O)OCCOCCOCCCC |  | inactive
COc1ccccc1NC(=O)CC(C)=O | -0.167% (inactive) | 
CC[C@]1(O)C[C@@H]2CN(CCc3c([nH]c4ccccc34)[C@@](C(=O)OC)(c3cc4c(cc3OC)N(C)[C@H]3[C@@](O)(C(=O)OC)[C@H](OC(C)=O)[C@]5(CC)C=CCN6CC[C@]43[C@@H]65)C2)C1 |  | inactive
CC1=CC[C@@H](C(C)(C)O)CC1 | 1.29% (inactive) | 
O=C(c1ccccc1O)c1ccccc1O | 0.0343% (inactive) | 
CC(C)N=C(N)/N=C(\N)Nc1ccc(Cl)cc1 | 0.145% [at 26.4 µM, stronger effect = higher value] (inactive) | 
O=C1CCC(=O)O1 | -1.52% (inactive) | 
CCCO | 1.39% (inactive) | 
c1coc(CNc2ncnc3nc[nH]c23)c1 | 1.35% (inactive) | 

Structure (SMILES) | activity change | Potency
CCCC(=O)C(C)=O | -0.0785% (inactive) | 
CC1=NN(c2ccc(S(=O)(=O)O)cc2)C(=O)C1 | -0.501% (inactive) | 
CC#N | 0.703% (inactive) | 
C=C(C)C(=O)OCCOP(=O)(O)O | -0.259% (inactive) | 
NS(=O)(=O)c1ccc(N2CCCCS2(=O)=O)cc1 | -0.461% [at 26.4 µM, stronger effect = higher value] (inactive) | 
O=C(O)CN(CCCN(CC(=O)O)CC(=O)O)CC(=O)O | 14.7% [at 11.8 µM, stronger effect = higher value] (inactive) | 
O=S(=O)(O)c1cc(O)c(O)c(S(=O)(=O)O)c1 | -0.0213% (inactive) | 
Cc1c(C(=O)c2c[nH]n(C)c2=O)ccc(S(C)(=O)=O)c1C1=NOCC1 | 1.34% [at 26.4 µM, stronger effect = higher value] (inactive) | 
CCOC(=O)n1ccn(C)c1=S | -0.0306% (inactive) | 
O=C(O)/C=C/c1ccccc1 | 0.463% (inactive) | 
CC1=CC(=O)NS(=O)(=O)O1 |  | inactive
CCOC(=O)C(C)C(C)=O (stereo not given) | -0.448% (inactive) | 
CCC(C)S (stereo not given) | -0.606% [at 2.04 µM, stronger effect = higher value] (inactive) | 
CCCCC(CC)COC(C)=O (stereo not given) |  | inactive
C[Si](C)(C)O[Si](C)(C)O[Si](C)(C)C | -0.0424% (inactive) | 
CC(=O)[O][Al][O]C(C)=O | 0.803% (inactive) | 
COC(=O)C1=C(C)NC(C)=C(C(=O)OCC(C)C)C1c1ccccc1[N+](=O)[O-] (stereo not given) |  | inactive
Nc1nccs1 | -1.82% (inactive) | 
CC(C)Oc1ccc2c(=O)c(-c3ccccc3)coc2c1 |  | inactive
CC(C)=CCCC(C)CC=O (stereo not given) | -0.445% (inactive) | 
